Experimental data from PubChem BioAssay (NCATS).
Calls of active or inactive are those of the source. The call rests on the fitted dose curve.

Target: Glucocorticoid receptor (Homo sapiens) (UniProt P04150)
Assay: GR-EFC Redistribution (AID 451)
Conditions: CHO-K1 GR-EFC translocation, beta-gal luminescence, 2 h
Excerpt: NIH Molecular Libraries Screening Centers Network [MLSCN]
NIH Chemical Genomics Center [NCGC]
The glucocorticoid receptor (GR) is a cytoplasmic receptor that belongs to the nuclear receptor family of ligand-dependent transcription factors. Upon glucocorticoid binding to its receptor, the glucocorticoid-GR complex translocates into the nucleus, where it binds as a dimer to specific DNA sequences (glucocorticoid response elements), enhancing or suppressing transcription of a wide variety of glucocorticoid-responsive genes. In addition to their important roles in normal physiology and metabolism, glucocorticoids are administered exogenously as treatments for a wide variety of allergic, autoimmune, and neoplastic conditions. Identification of compounds that modulate aspects of GR signalling would be useful in dissecting glucocorticoid response pathways as well as developing GR modulators with more targeted clinical effects.
Traditionally, GR modulators have been identified using receptor binding or direct transactivation assays. However, assays for glucocorticoid-dependent nuclear translocation can also be used to screen for compounds affecting GR signaling.
Immunocytochemical staining has been used to assay for GR translocation, but is not suitable for high throughout screening due to the multiple reagent addition and wash steps required. Recently, a novel cell-based GR assay in Enzyme Fragment Complementation (EFC) format was developed by DiscoveRx (Fremont, CA). The assay uses EFC of b-galactosidase (b-gal) as an indicator of GR-translocation in engineered CHO-K1 biosensor cells. The enzyme acceptor (EA) fragment of b-gal resides in the nucleus , as designed through the use of a proprietary set of sequence additions and modifications. The small peptide enzyme donor (ED) fragment of b-gal is fused directly to the C-terminus of GR, and is localized in the cytoplasm is the absence of receptor signaling. Upon binding to a GR ligand, the complex translocates to the nucleus, where intact enzyme activity is restored by complementation and b-gal activity is detected. We optimized this GR-EFC assay in homogenous 1536-well plate assay format for high throughput screening.
NCGC Assay Protocol Summary:
CHO-K1 cells stably expressing NLS-enzyme acceptor fragment (EA) of b-gal and GR-enzyme donor (ED) fragment of b-gal were maintained in F12 medium (Invitrogen, Carlsbad, CA) at 37 Celsius degrees under a humidified atmosphere containing 5% CO2 and 95% air. The medium contained 10% FBS, 2 mM L-glutamine, 50 U/ml penicillin 50 ug/ml streptomycin, and 250 ug/ml hygromycin and 500 ug/ml G418 (Invitrogen).
GR-translocation was measured beta-gal enzyme activity using the PathHunter Detection Kit containing cell membrane permeablizing reagent and beta-gal substrate (DiscoveRx, Fremont, CA). All compounds were screened as titrations from 0.6 nM to 46 uM final concentration. The assay was performed in 1536-well format as follows:
5 uL cell suspension (1,000 cells)/well
Incubation at 37 Celsius degrees for two hours
1.25 uL 1X detection buffer from the kit supplied by DiscoveRx
Incubation at room temperature for one hour
Read plate in luminescence mode in ViewLux plate reader (PerkinElmer)
Keywords: NIH Roadmap, MLSCN, MLI, MLSMR, GR-EFC, GREFC, qHTS, NCGC
Potency means the concentration at half of the fitted maximal effect.

Glucocorticoid receptor (Homo sapiens), sequence (P04150 whole entry, looked up): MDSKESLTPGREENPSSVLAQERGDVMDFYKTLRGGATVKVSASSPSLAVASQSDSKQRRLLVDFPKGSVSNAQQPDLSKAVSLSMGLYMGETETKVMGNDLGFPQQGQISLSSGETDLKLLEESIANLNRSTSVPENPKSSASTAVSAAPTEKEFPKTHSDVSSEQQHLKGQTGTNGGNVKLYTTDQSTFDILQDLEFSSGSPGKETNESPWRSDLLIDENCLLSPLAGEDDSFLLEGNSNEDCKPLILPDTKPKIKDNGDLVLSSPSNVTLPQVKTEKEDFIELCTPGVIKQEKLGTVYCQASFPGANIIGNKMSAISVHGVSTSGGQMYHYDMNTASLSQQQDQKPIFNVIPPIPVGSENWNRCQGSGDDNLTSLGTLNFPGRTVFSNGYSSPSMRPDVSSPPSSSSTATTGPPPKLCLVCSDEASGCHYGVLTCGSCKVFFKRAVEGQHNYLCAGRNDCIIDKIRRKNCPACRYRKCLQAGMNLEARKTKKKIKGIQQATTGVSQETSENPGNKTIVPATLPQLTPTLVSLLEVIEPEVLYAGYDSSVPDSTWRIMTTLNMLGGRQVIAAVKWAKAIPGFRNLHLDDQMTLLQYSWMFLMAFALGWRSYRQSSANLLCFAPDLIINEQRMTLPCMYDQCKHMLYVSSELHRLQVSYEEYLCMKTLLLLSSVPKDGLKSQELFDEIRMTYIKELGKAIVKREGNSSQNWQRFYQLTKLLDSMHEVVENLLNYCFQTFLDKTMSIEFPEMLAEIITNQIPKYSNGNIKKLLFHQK

| SMILES | Potency |
| --- | --- |
| CN(C)c1ccc(-c2cncnc2NCCN2CCOCC2)cc1 | > 46 µM (inactive) |
| c1ccc(CNc2nc(-c3cccnc3)nc3ccccc23)cc1 | > 46 µM (inactive) |
| c1ccc(Nc2nc(-c3cccnc3)nc3ccccc23)cc1 | > 46 µM (inactive) |
| COc1ncc2nc(-c3cccs3)c(=O)n(CCC#N)c2n1 | > 46 µM (inactive) |
| CN(C)c1ccc(-c2cc(N(C)Cc3ccco3)ncn2)cc1 | > 46 µM (inactive) |
| CN(C)C(=O)c1ccc(-c2nc(Nc3ccccc3)c3ccccc3n2)cc1 | > 46 µM (inactive) |
| COc1ccccc1CNc1ccnc(-c2cccnc2)n1 | > 46 µM (inactive) |
| COc1ncc2nc(CCc3ccccc3)c(=O)n(-c3ccccc3)c2n1 | > 46 µM (inactive) |
| O=c1c(CCc2ccccc2)nc2cnc(Oc3ccccc3)nc2n1C1CC1 | > 46 µM (inactive) |
| COc1cccc(-c2nc(NC3CC3)c3ccccc3n2)c1 | > 46 µM (inactive) |
| CN1CCN(c2ncc3nc(-c4cn(C)c5ccccc45)c(=O)n(CCC#N)c3n2)CC1 | > 46 µM (inactive) |
| COc1ccccc1-c1nc(NC2CC2)c2ccccc2n1 | > 46 µM (inactive) |
| c1ccc(NN(Cc2cnccn2)c2ccccc2)cc1 | > 9.22 µM (inactive) |
| CN1CCN(c2ncc3nc(-c4cn(C)c5ccccc45)c(=O)n(C[C@H]4CCCO4)c3n2)CC1 | > 46 µM (inactive) |
| CC(=O)NCCNc1nc(-c2cccc(C#N)c2)nc2ccccc12 | > 46 µM (inactive) |
| COc1ccccc1CNc1nc(-c2cccc(NS(C)(=O)=O)c2)nc2ccccc12 | > 46 µM (inactive) |
| COc1ccc2[nH]cc(CCNc3cc(-c4ccccc4OC)ncn3)c2c1 | > 46 µM (inactive) |
| COc1cccc(Cn2c(=O)c(CCc3ccccc3)nc3cnc(N4CCN(C)CC4)nc32)c1 | > 46 µM (inactive) |
| COc1cc2cc3c4c(cc(OC)c(OC)c4c2cc1OC)CCN3C | > 46 µM (inactive) |
| COc1ccc(-c2nc3cnc(N4CCOCC4)nc3n(-c3ccc(OC)cc3)c2=O)cc1 | > 46 µM (inactive) |

| SMILES | Potency |
| --- | --- |
| COc1cccc(-c2ccc3ncnc(N4CCNCC4)c3c2)c1 | > 46 µM (inactive) |
| CNc1ncncc1-c1ccccc1CN(C)C | > 46 µM (inactive) |
| c1ccc2c(NCCN3CCOCC3)nc(-c3ccc4c(c3)OCO4)nc2c1 | > 46 µM (inactive) |
| COc1cccc(Nc2ncc3nc(-c4ccc(F)cc4)c(=O)n(CCC#N)c3n2)c1 | > 46 µM (inactive) |
| COc1ccc2[nH]cc(CCNc3ncnc4ccc(-c5ccccc5OC)cc34)c2c1 | > 46 µM (inactive) |
| O=c1c(CCc2ccccc2)nc2cnc(N3CCNCC3)nc2n1Cc1cccs1 | > 46 µM (inactive) |
| O=C(c1cnccn1)N1CCC[C@@]2(CCN(c3cccc(-c4ccccc4)c3)C2)C1 | > 46 µM (inactive) |
| COc1ccc2[nH]cc(CCNc3ncncc3-c3ccccc3C(F)(F)F)c2c1 | > 46 µM (inactive) |
| c1ccc(Nc2nc(-c3ccoc3)nc3ccccc23)cc1 | > 46 µM (inactive) |
| COc1cccc(-c2ccc3ncnc(NCc4cnc(C)cn4)c3c2)c1 | > 46 µM (inactive) |
| CN1CCN(c2ncc3nc(-c4cccs4)c(=O)n(CCc4ccccc4)c3n2)CC1 | > 46 µM (inactive) |
| COCCNc1ncnc2ccc(-c3ccccc3OC)cc12 | > 46 µM (inactive) |
| COc1ccccc1CNc1cc(-c2cccnc2)ncn1 | > 46 µM (inactive) |
| COCCn1c(=O)c(CCc2ccccc2)nc2cnc(OCc3ccccc3)nc21 | > 46 µM (inactive) |
| CCNc1ncc2nc(CCc3ccccc3)c(=O)n(CCC#N)c2n1 | > 46 µM (inactive) |
| CN(C)c1ncc2nc(-c3ccccc3)c(=O)n(C)c2n1 | > 46 µM (inactive) |
| COc1ccccc1-c1ccc2ncnc(N3CCOCC3)c2c1 | > 46 µM (inactive) |
| COCCn1c(=O)c(-c2cccc(C#N)c2)nc2cnc(OCc3ccccc3)nc21 | > 46 µM (inactive) |
| COc1ncc2nc(-c3ccccc3)c(=O)n(CCc3ccccc3)c2n1 | > 46 µM (inactive) |
| Cc1nc2cnc(N3CCN(C)CC3)nc2n(CCc2ccccc2)c1=O | > 46 µM (inactive) |
